# Laboratory results as given in PubChem BioAssay (Tox21).
# Inconclusive results are not listed. Calls of active or inactive are those of the source. Unless noted, calls follow the shape of the dose curve; as a rule, active = well fitted cell-killing curve with a large enough effect in the repeat runs (not every such curve was filed as active); inconclusive = weak or mixed curves, or effect the other way; inactive = no such curve, though single readings can be large or run the other way.
# Tested on: not listed separately
# Test: qHTS assay to identify small molecule antagonists of the farnesoid-X-receptor (FXR) signaling pathway - cell viability counter screen (AID 743221); also: nearly all actives have a fitted effect of over 50% in size
# Conditions: FXR-bla HEK293T viability, CellTiter-Glo luminescence, 16 h; series mostly up to 62.6 µM; activity change, negative = cytotoxicity: at the top concentration
# Outline: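 HEK 293T FXR-bla cells, 5 h pre-incubation; compound + CDCA 50 uM final, 16 h, 37 C; beta-lactamase FRET read first, then CellTiter-Glo luminescence, 30 min RT.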
# % is scaled to controls: 0 for no effect and ±100 for the full control effect.
row,SMILES,"activity change, negative = cytotoxicity"
1,NNS(=O)(=O)c1ccc(Oc2ccc(S(=O)(=O)NN)cc2)cc1,-0.0274% (inactive)
2,CC1=C(CC(=O)O)c2cc(F)ccc2/C1=C\c1ccc(S(C)(=O)=O)cc1,-1.03% (inactive)
3,CN(C)C(=O)NC1(c2ccccc2)CCN(CCC[C@]2(c3ccc(Cl)c(Cl)c3)CCCN(C(=O)c3ccccc3)C2)CC1,-19.3% [at 29.1 µM] (inactive)
4,CC(C)=CCCC(C)CCOC=O (stereo unspecified),9.86% (inactive)
5,OCC(CBr)(CBr)CBr,-6.94% (inactive)
6,NC(Cc1ccc(F)cc1)C(=O)O (stereo unspecified),-10% [at 5.95 µM] (inactive)
7,O=c1oc2c(O)c(O)cc3c(=O)oc4c(O)c(O)cc1c4c23,0.37% [at 29.1 µM] (inactive)
8,O=C1CCCc2ccccc21,0.703% [at 81.1 µM] (inactive)
9,CCOc1ccccc1N,0.862% (inactive)
10,O=c1[nH]c(=O)n([C@H]2C[C@H](O)[C@@H](CO)O2)cc1C(F)(F)F,0.0196% (inactive)
11,CN1CCC[C@@H]1Cc1c[nH]c2ccc(CCS(=O)(=O)c3ccccc3)cc12,6.15% (inactive)
12,CN1[C@@H]2CC[C@H]1CC(OC(=O)c1c[nH]c3ccccc13)C2 (stereo partly specified),-1.43% (inactive)
13,Nc1ccc(Oc2ccc(N)c(N)c2)cc1,13% (inactive)
14,O=[N+]([O-])c1nccn1CO[C@@H](CO)[C@H](O)CO,-1.38% (inactive)
15,CNCCC(Oc1ccccc1OC)c1ccccc1 (stereo unspecified),2.81% (inactive)
16,OCc1ccccc1O,1.5% (inactive)
17,CCCOCCC,4.98% (inactive)

row,SMILES,"activity change, negative = cytotoxicity"
1,Cc1cc(S(=O)(=O)O)c(N)cc1Cl,2.72% [at 81.1 µM] (inactive)
2,OC[C@H]1O[C@@H](O[C@H]2[C@H](O)[C@@H](O)[C@H](O)O[C@@H]2CO)[C@H](O)[C@@H](O)[C@H]1O,0.131% (inactive)
3,CN(CCCN1c2ccccc2CCc2ccccc21)CC(=O)c1ccc(Cl)cc1,-5.21% (inactive)
4,CC1=C2[C@H](/C=C(\C)C(=O)O)CC[C@@H](C)[C@H]2CC1,10.9% [at 81.1 µM] (inactive)
5,CCCCC(=O)O[C@]1(C(=O)CO)[C@H](C)C[C@H]2[C@@H]3CCC4=CC(=O)C=C[C@]4(C)[C@@]3(F)[C@@H](O)C[C@@]21C,-1.43% (inactive)
6,CC1(O)CSC(C)(O)CS1 (stereo unspecified),-0.6% (inactive)
7,COC(=O)c1ccc2cc(C(=O)OC)ccc2c1,-0.314% [at 29.1 µM] (inactive)
8,CCCCNC(=S)NCCCC,-21.3% (inactive)
9,COC(=O)N[C@H](C(=O)N[C@@H](Cc1ccccc1)[C@@H](O)CN(Cc1ccc(-c2ccccn2)cc1)NC(=O)[C@@H](NC(=O)OC)C(C)(C)C)C(C)(C)C,7.31% (inactive)
10,Cn1cnc2c(F)c(Nc3ccc(Br)cc3Cl)c(C(=O)NOCCO)cc21,-2.96% (inactive)
11,O=C(Cl)c1cccc([N+](=O)[O-])c1,6.6% (inactive)
12,CC(C)Nc1nc(N)nc(Cl)n1,6.53% (inactive)
13,O=C(O[C@@H](C(=O)O)[C@@H](OC(=O)c1ccccc1)C(=O)O)c1ccccc1,18.6% [at 81.1 µM] (inactive)
14,CC[C@H]1CC[C@H](NCc2cc3c(cc2OC)[C@H]2C[C@H]2C(=O)N3C)[C@H](c2ccccc2)N1,-16.6% (inactive)
15,NC1=NCC2c3ccccc3Cc3ccccc3N12 (stereo unspecified),-6.61% (inactive)
16,CC1=NN(c2cc(Cl)c(S(=O)(=O)O)cc2Cl)C(=O)C1N=Nc1ccc(S(=O)(=O)O)cc1 (stereo unspecified),-6.53% (inactive)
17,CCOC(=O)COc1ccc2c(c1)CC(NCC(O)c1cccc(Cl)c1)CC2 (stereo unspecified),-4.58% (inactive)

# Molecular target: Vitamin D3 receptor (Homo sapiens) (UniProt P11473)
# Test: qHTS assay to identify small molecule agonists of the vitamin D receptor (VDR) signaling pathway (AID 743222; calls by dose curve)
# Conditions: HEK293T VDR-UAS-bla, beta-lactamase FRET ratio, 16 h; series mostly up to 63.5 µM; activation: at the top concentration
# Outline: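 Using LiveBLAzer B/G FRET detection, agonism was scored in VDR-bla cells exposed overnight (16 h, 37C) to DMSO-dissolved compounds; substrate incubation was 2 h at room temperature.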
# Chain of Vitamin D3 receptor (Homo sapiens) (P11473 whole entry, looked up): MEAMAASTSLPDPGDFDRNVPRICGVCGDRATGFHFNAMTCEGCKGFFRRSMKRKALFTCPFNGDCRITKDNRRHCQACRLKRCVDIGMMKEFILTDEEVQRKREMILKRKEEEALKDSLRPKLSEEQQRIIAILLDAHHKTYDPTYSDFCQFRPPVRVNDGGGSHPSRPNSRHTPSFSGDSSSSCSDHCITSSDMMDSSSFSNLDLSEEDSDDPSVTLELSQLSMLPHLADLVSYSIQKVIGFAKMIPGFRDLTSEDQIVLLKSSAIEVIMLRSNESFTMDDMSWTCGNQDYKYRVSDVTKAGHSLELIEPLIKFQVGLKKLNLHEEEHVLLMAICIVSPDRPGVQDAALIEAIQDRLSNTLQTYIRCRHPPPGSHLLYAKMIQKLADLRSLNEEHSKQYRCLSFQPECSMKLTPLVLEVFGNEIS
row,SMILES,activation
1,NNS(=O)(=O)c1ccc(Oc2ccc(S(=O)(=O)NN)cc2)cc1,0.487% (inactive)
2,CN(C)C(=O)NC1(c2ccccc2)CCN(CCC[C@]2(c3ccc(Cl)c(Cl)c3)CCCN(C(=O)c3ccccc3)C2)CC1,-14.7% [at 29.5 µM] (inactive)
3,CC(C)=CCCC(C)CCOC=O (stereo unspecified),-19.8% (inactive)
4,OCC(CBr)(CBr)CBr,-1.35% (inactive)
5,NC(Cc1ccc(F)cc1)C(=O)O (stereo unspecified),5.15% [at 6.01 µM] (inactive)
6,O=c1oc2c(O)c(O)cc3c(=O)oc4c(O)c(O)cc1c4c23,9.93% [at 29.5 µM] (inactive)
7,O=C1CCCc2ccccc21,-1.21% [at 81.1 µM] (inactive)
8,CCOc1ccccc1N,-2.47% (inactive)
9,CN1CCC[C@@H]1Cc1c[nH]c2ccc(CCS(=O)(=O)c3ccccc3)cc12,-1.38% (inactive)
10,Nc1ccc(Oc2ccc(N)c(N)c2)cc1,-5.89% (inactive)
11,CNCCC(Oc1ccccc1OC)c1ccccc1 (stereo unspecified),0.367% (inactive)
12,OCc1ccccc1O,0.768% (inactive)
13,NC(=O)Cc1cccc(C(=O)c2ccccc2)c1N,1.98% (inactive)
14,CN(CCCN1c2ccccc2CCc2ccccc21)CC(=O)c1ccc(Cl)cc1,-7.46% (inactive)
15,CCCCC(=O)O[C@]1(C(=O)CO)[C@H](C)C[C@H]2[C@@H]3CCC4=CC(=O)C=C[C@]4(C)[C@@]3(F)[C@@H](O)C[C@@]21C,12.8% (inactive)
16,CCCCCCCCCCCCOCCOS(=O)(=O)O,3.78% (inactive)
17,COC(=O)N[C@H](C(=O)N[C@@H](Cc1ccccc1)[C@@H](O)CN(Cc1ccc(-c2ccccn2)cc1)NC(=O)[C@@H](NC(=O)OC)C(C)(C)C)C(C)(C)C,-10.4% (inactive)
18,Cn1cnc2c(F)c(Nc3ccc(Br)cc3Cl)c(C(=O)NOCCO)cc21,-12.6% (inactive)
19,CC(C)Nc1nc(N)nc(Cl)n1,-3.35% (inactive)
20,CC1=NN(c2cc(Cl)c(S(=O)(=O)O)cc2Cl)C(=O)C1N=Nc1ccc(S(=O)(=O)O)cc1 (stereo unspecified),3.14% (inactive)

# Molecular target: Vitamin D3 receptor (Homo sapiens) (UniProt P11473)
# Test: qHTS assay to identify small molecule antagonists of the vitamin D receptor (VDR) signaling pathway (AID 743223; active = well fitted inhibition curve with a large enough effect in the signal ratio in the repeat runs, not every such curve was filed as active; the % refers to the signal ratio)
# Conditions: VDR-UAS-bla HEK293T, beta-lactamase FRET ratio, 16 h; series mostly up to 61 µM; activity change, negative = inhibition: at the top concentration
# Outline: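 Beta-lactamase reporter read-out: FRET substrate fluorescence after 2 h at room temperature, following 16 h exposure of VDR-bla cells to test compound plus 3 nM (final) 1alpha,25-dihydroxyvitamin D3 agonist at 37C.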
row,SMILES,"activity change, negative = inhibition"
1,NNS(=O)(=O)c1ccc(Oc2ccc(S(=O)(=O)NN)cc2)cc1,-4.3% (inactive)
2,NC(Cc1ccc(F)cc1)C(=O)O (stereo unspecified),0.285% [at 6.95 µM] (inactive)
3,O=c1oc2c(O)c(O)cc3c(=O)oc4c(O)c(O)cc1c4c23,3.73% [at 28.5 µM] (inactive)
4,O=C1CCCc2ccccc21,6.25% [at 78.8 µM] (inactive)
5,CCOc1ccccc1N,2.43% (inactive)
6,O=c1[nH]c(=O)n([C@H]2C[C@H](O)[C@@H](CO)O2)cc1C(F)(F)F,14.2% (inactive)
7,CN1CCC[C@@H]1Cc1c[nH]c2ccc(CCS(=O)(=O)c3ccccc3)cc12,2.24% (inactive)
8,Nc1ccc(Oc2ccc(N)c(N)c2)cc1,-16.5% (inactive)
9,CNCCC(Oc1ccccc1OC)c1ccccc1 (stereo unspecified),-14.1% (inactive)
10,OCc1ccccc1O,0.879% (inactive)
11,NC(=O)Cc1cccc(C(=O)c2ccccc2)c1N,-0.172% (inactive)
12,CN(CCCN1c2ccccc2CCc2ccccc21)CC(=O)c1ccc(Cl)cc1,-6.88% (inactive)
13,CCCCC(=O)O[C@]1(C(=O)CO)[C@H](C)C[C@H]2[C@@H]3CCC4=CC(=O)C=C[C@]4(C)[C@@]3(F)[C@@H](O)C[C@@]21C,2.73% (inactive)
14,CCCCNC(=S)NCCCC,3.89% (inactive)
15,COC(=O)N[C@H](C(=O)N[C@@H](Cc1ccccc1)[C@@H](O)CN(Cc1ccc(-c2ccccn2)cc1)NC(=O)[C@@H](NC(=O)OC)C(C)(C)C)C(C)(C)C,1.13% (inactive)
16,Cn1cnc2c(F)c(Nc3ccc(Br)cc3Cl)c(C(=O)NOCCO)cc21,-0.305% (inactive)
17,O=C(Cl)c1cccc([N+](=O)[O-])c1,3.39% (inactive)
18,CC(C)Nc1nc(N)nc(Cl)n1,-0.636% (inactive)
19,NC1=NCC2c3ccccc3Cc3ccccc3N12 (stereo unspecified),-3.42% (inactive)
20,CC1=NN(c2cc(Cl)c(S(=O)(=O)O)cc2Cl)C(=O)C1N=Nc1ccc(S(=O)(=O)O)cc1 (stereo unspecified),9.4% (inactive)
21,CCOC(=O)COc1ccc2c(c1)CC(NCC(O)c1cccc(Cl)c1)CC2 (stereo unspecified),-15.5% (inactive)
22,CN1CCN(C2=Nc3cc(F)ccc3Cc3ccccc32)CC1,-5.57% (inactive)
